Screens from PubChem.
Sampled rows, rich in hits. Any-hit rate of the full collection: about 3.8%.
TGFb SMAD3 inh = qHTS for Inhibitors of TGF-b; HepG2 CAGA-GFP TGF-b/SMAD3 reporter, GFP fluorescence, 18 h; TGF-beta stimulated, 500 pg/mL final; Potency, µM (series often up to 46.1 µM), for the others: at the highest dose activity, negative = inhibition, hits mostly inhibitors; 1.2% of 410,000 active; AID 588855, 2011; further: on the % scale 0 is the no-effect control and ±100 the full control effect; nearly all actives have a fitted effect of over 65% in size
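Per well, imaged GFP fluorescence of HEPG2 CAGA-GFP cells gives the signal; cells get compound, then TGF-beta (500 pg/mL final), 18 h at 37 degrees C; %Activity versus -TGF-beta and +DMSO controls.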
S2 tox = Viability Counterscreen for Primary qHTS for Inhibitors of ATXN expression. S2 cells (HEK-293 line with an ATXN2-luciferase reporter) viability, CellTiter-Fluor protease fluorescence, 24 h. Potency, µM (doses to about 56.7 µM), hits mostly cytotoxic. 0.49% of 400,000 active. AID 651635, 2014; further: nearly all actives have a fitted effect of over 40% in size
ATXN2 expr inh = Primary qHTS for Inhibitors of ATXN expression. 0.72% of 360,000 active. AID 1745845, 2022. HEK-293 ATXN2-luciferase reporter, luminescence, 24 h. Potency, µM (titrated, usually from 57 µM), for inactives: at the top dose activity change, negative = inhibition, actives largely listed as inhibitors; further: on the % scale 0 is the no-effect control and ±100 the full control effect; nearly all actives have a fitted effect of over 55% in size
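qHTS (up to 57 uM final) was run with 24 h compound exposure of reporter cells at 37 °C. Each well was multiplexed: SteadyGlo luminescence measured ATXN2-luciferase expression after a fluorogenic Gly-Phe-AFC viability readout (25 uM final).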
HepG2 tox = qHTS for Inhibitors of TGF-b: Cytotox Counterscreen | HepG2 CAGA-GFP viability, ATP luminescence, 18 h | Potency, µM (top dose mostly 46.1 µM), for the others: at the top dose activity change, negative = cytotoxicity, hits mostly cytotoxic | 0.76% of 410,000 active | AID 588856, 2011
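CellTiter-Glo luminescence gave cytotoxicity after 18 hours at 37 degrees C. The cells were HepG2 CAGA-GFP in 1% FBS DMEM, stimulated with 500 pg/mL TGF-beta after compound addition. %Activity was normalised to no-cell wells (complete cell-killing) and DMSO (no toxicity), and curves were fitted and classified.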
Nrf2 inh = Nrf2 qHTS screen for inhibitors | Potency, µM (highest dose often 46 µM), for the others: at the highest dose activity change, negative = inhibition, usual class: inhibitors | 2.1% of 360,000 active | A549 ARE-Fluc reporter, luciferase luminescence, 18-24 h; further: on the % scale 0 is the no-effect control and ±100 the full control effect; nearly all actives have a fitted effect of over 60% in size
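Concentration-response testing used A549 ARE_Fluc cells at 5000 cells/well. Following an 18-24 h compound incubation, viability was read by fluorescence (Ex 405/Em 525) and luciferase output by luminescence.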
A549 viability = Nrf2 qHTS screen for inhibitors: counterscreen for cytotoxicity. A549 ARE-Fluc cells, CellTiter-Fluor viability, 18-24 h. Potency, µM (series often up to 46 µM), without a hit: at the highest dose activity change, negative = cytotoxicity, usual class: inhibitors. 0.16% of 390,000 active. AID 504648, 2011; further: on the % scale 0 is the no-effect control and ±100 the full control effect
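A549 ARE_Fluc cells in 5% FBS OPTI-MEM were exposed to compounds in concentration-response for 18-24 h at 37 deg C. Viability was read by CellTiter-Fluor fluorescence (Ex 405/Em 525) after 30 min, before the luciferase read.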
* hit, by the source's call; i = inactive; ? = inconclusive; · = no result shown; ! = a repeat was not active; [ ] = remark or other dose. The call rests on the fitted dose curve; in most records, active means well fitted curve in the direction sought with a large enough effect; inconclusive means small, poorly fitted or top-dose-only effect, or another doubt; inactive means no such curve, though single readings can be large; an effect the other way counts as inactive or inconclusive. Potency means the concentration at half of the fitted maximal effect.

SMILES	TGFb SMAD3 inh	S2 tox	ATXN2 expr inh	HepG2 tox	Nrf2 inh	A549 viability
CCOC(=O)c1nc(Nc2ccccc2C)c2ccccc2n1	-1%	i	-6%	3%	?	3%
Cc1ccc(C)c(CN2C(=O)C(O)(c3c[nH]c4ccccc34)c3ccccc32)c1 (stereo unspecified)	?	i	?	-103%	?	?
COc1ccc(C(=O)NNC(=O)C(=O)NC2CCCCC2)cc1	-4%	i	4%	9%	2%	-1%
COc1ccc(C(=O)Nc2ccc(O)c3c(=O)cc(-c4cccc(Cl)c4)oc23)cc1	-1%	4.5µM*	-19%	-6%	?	-12%
Nc1nc(-c2ccccn2)nc(N)c1Cc1ccc(Cl)cc1Cl	1%	i	?	-17%	6.5µM*	?
COC(=O)C=C1CCC2C3CCC4=CC(=O)C(Br)CC4(C)C3C(=O)CC12C (stereo unspecified)	10%	·	32µM*	-30%	-15%	-5%
COc1ccc(CNC(=O)O[C@H]2C[C@@H]3C(=O)N(c4ccccc4)C(=O)[C@@H]3[C@@H]3CN(S(=O)(=O)c4ccc(C)cc4)C[C@]23O)cc1OC	6%	i	-1%	-14%	·	·
COc1cccc(NC(=O)Nc2cc(Cl)ccc2C)c1	-13%	i	·	-4%	18µM*	-3%
O=C(c1ccco1)N1N=C(c2ccc(Br)cc2)CC1(O)C(F)(F)F (stereo unspecified)	7.9µM*	i	3%	-41%	?	-5%
CN(Cc1ccccc1)c1ccc(/C=C/c2sc3ccccc3[n+]2C)cc1	3.2µM*	·	·	-34%	·	·
Cc1ccc(-c2nc3cc(NC(=O)C(C)C)ccc3o2)cc1	-19%	i	-25%	2%	?	-5%
COc1cc(C(=O)NC2CCN(C)CC2)ccc1Nc1ncc2c(n1)N(C1CCCC1)CCC(=O)N2C(C)C	-2%	28µM*	6.1µM*!	-48%	-9%	-13%
COc1ccc(Nc2c3c(nc4ccc(NC(=O)/C=C/c5cc(OC)c(OC)c(OC)c5)cc24)CCCC3)cc1OC	3.2µM*	·	·	2.8µM*	5%[9.27 µM]	?
O=C(/C=C/c1ccccc1)/C=C/c1ccccc1	?	40µM*	?	-17%	-4%	-4%
CC(C)(C)c1ccc(CN2C3=NCCCN3c3ccccc32)cc1	?	?	?	16µM*	11%	-28%
Cc1cccc(NC(=O)C2CCN(S(=O)(=O)c3ccc(F)cc3)CC2)c1C	-13%	i	-4%	-28%	-11%	-3%
Cc1nc(C(=O)N2CCC(n3nccc3NC(=O)Nc3ccccc3Cl)CC2)cs1	15%	i	1%	10%	5%	14%
O=C(O)CCC(=O)Nc1cc(C(F)(F)F)cc(C(F)(F)F)c1	6%	i	·	-19%	-19%	0%
CN(C)CCC(=O)c1ccc(F)cc1	-9%	i	10%	-3%	7%	-2%
CN(C)CCNC(=O)C1CCN(Cc2cc3ccccc3n2Cc2ccccc2)CC1	?	·	22µM*	11µM*	·	?
COc1ccccc1Oc1ccc2c(c1)C(=O)N(c1cccc3ncccc13)C2=O	-40%	i	-16%[11.3 µM]	-19%	16µM*	-8%
Cc1ccc(Cc2c(-c3ccccc3)nc3cc(C)c(Br)c(C)n23)cc1	?	i	27%	-31%	·	·
COc1ccc(Nc2c3c(nc4ccccc24)CCCC3)cc1OC	?	i	?	-12%	-18%	2%
Cc1ccc(OCCn2cc(C=O)c3ccccc32)cc1	11µM*	i	?	-14%	-2%	8%
CCOC(=O)C1=C(C)NC2=C(C(=O)CCC2)C1c1cn(Cc2ccc(Cl)cc2Cl)nc1-c1ccccc1 (stereo unspecified)	?	i	-17%	3%	?	?
SMILES	TGFb SMAD3 inh	S2 tox	ATXN2 expr inh	HepG2 tox	Nrf2 inh	A549 viability
CC1CN(S(=O)(=O)c2cccc(C(=O)NN3CCN(C)CC3)c2)CC(C)O1 (stereo unspecified)	-6%	i	9%	5%	2%	-3%
COc1ccc(N2CCN(C(=S)Nc3ccc(C)cc3C)CC2)cc1	-15%	i	-21%	6.3µM*	0%	6%
CCn1c(COc2cc(C)cc(C)c2)nnc1SCC(=O)N1CCN(c2ccccc2)CC1	-10%	i	?	-22%	?	-10%
Cc1ccc(S(=O)(=O)C(CNS(=O)(=O)c2ccc(F)c(C)c2)c2cccs2)cc1 (stereo unspecified)	?	·	·	-24%	·	-6%
Cc1ccc(-c2nc(-c3cc4cc(Cl)ccc4oc3=O)sc2C)cc1	26%	·	·	4%	10%	-1%
O=C(CCl)N1N=C(c2ccco2)CC1c1ccco1 (stereo unspecified)	11µM*	i	-15%	-85%	17%	1%
O=[N+]([O-])c1ccc(Nc2ccccc2)c2nonc12	?	·	·	-33%	-28%	?
COc1cc(C(=O)NS(=O)(=O)c2ccccc2C)ccc1Cc1cn(C)c2ccc(NC(=O)OC3CCCC3)cc12	·	i	39µM*	·	·	·
C=CC[C@@H](CC(=O)N(CCO)Cc1ccccc1)C(=O)N[C@H](COC(=O)[C@@H](CC=C)Cc1ccc(F)cc1)c1ccccc1	?	22µM*	?	-26%	?	-20%
CCCCNS(=O)(=O)c1ccc(S(=O)(=O)NCc2ccncc2)cc1	-10%	i	-16%	-11%	7.3µM*	-16%
CCCCCCc1cc2cc(C(=O)Nc3ccccc3)c(=O)oc2cc1O	?	i	7.1µM*	-6%	2%	-3%
CCc1nnc(NC(=O)c2ccncc2)s1	-14%	i	5%	-27%	10%	-7%
CS(=O)(=O)N(Cc1ccc(Cl)cc1)c1ccc(C(=O)Nc2cccnc2)cc1	28%	i	4%	-22%	16µM*	-19%
Cn1c(N)c(C(=O)COC(=O)CC2CC3CCC2C3)c(=O)n(C)c1=O (stereo unspecified)	-1%	i	-16%	8%	?	-14%
